Test results: ChEMBL document CHEMBL3988442, “University of Dundee, Small-Polar-MMV Screening Library” (2021)
In all, about 48,000 compounds went through this assay and about 13,000 (27%) showed an effect of 50% or more. The list shows a part of the results.

These compounds were tested on Wolbachia pipientis (assay: Anti-Wolbachia Cell-Based Screen). Details: 5 µM.
Assay type: functional
Design: scale not given: in the data most compounds retested in dose-response had high values

SMILES | Percent Effect
Cc1cc(C)c(CNC(=O)NCc2nnc3n2CCCC3)c(=O)[nH]1 | -2.933%
CC(C)N1CCO[C@@H]2CN(S(=O)(=O)c3cccs3)CC[C@@H]2C1.O=C(O)C(F)(F)F | 96.63%
Cc1c[nH]c(CN(C)c2nc(C3CCCC3)nc3c2cnn3C)n1 | -9.015%
O=S(=O)(N(Cc1ccccn1)C1CC1)N1CCCC1c1ccco1 (configuration not stated) | 17.98%
O=S(=O)(NCC1CCN(CCN2CCOCC2)C1)c1ccccc1F (configuration not stated) | 14.41%
CC(=O)N1CCC2(CC1)c1ncc(-c3ccc(F)cc3)n1CCN2C | 95.01%
CC(C)C(=O)N1CCC(c2nc(O)cc(-c3ccncc3)n2)CC1 | -8.577%
Cc1ccc2nc(-c3cnc(N)nc3)cc(C(=O)N(C)C)c2c1 | -1.148%
CC1c2ncc(CNC(=O)C3CC3)n2CCN1Cc1ccccn1.O=C(O)C(F)(F)F.O=C(O)C(F)(F)F (configuration not stated) | 93.52%
CCN1CCO[C@@H]2CN(S(=O)(=O)c3cccs3)CC[C@@H]2C1.O=C(O)C(F)(F)F | 101.9%
Cc1noc(CCCC(=O)N2CCNC(=O)C2)n1 | -6.568%
Cc1ccc2[nH]c([C@H]3CCN(CC4CCCCC4)C3)nc2c1 | 2.151%
CN(CC1CCOC1)c1ncc(Br)cn1 (configuration not stated) | 108.2%
CCO[C@@H]1CO[C@@]2(CCCN(S(=O)(=O)c3cccnc3)C2)C1.O=C(O)C(F)(F)F | -5.792%
CN(C)S(=O)(=O)c1ccc(CNc2ccc(Cl)cn2)cc1 | -2.882%
CC(C)c1nc2c(n1C)CCN(CCCc1nc3ccccc3o1)C2 | -2.699%
Cc1nc[nH]c1CN(Cc1ccccc1)C1CC(C)(C)NC(C)(C)C1.O=C(O)CC(O)(CC(=O)O)C(=O)O | 106.8%
CCOC(=O)N1CCN(c2nc(NC)c3ccccc3n2)CC1 | -5.868%
CCc1n[nH]c(C2CN(CCCOc3cccc(C)c3)CCO2)n1 (configuration not stated) | 13.14%
CC(=O)Nc1ccc(Cl)c(C(=O)N(C)C(C)c2ccncn2)c1 (configuration not stated) | 19.4%
COCC(O)CN(C)C(=O)NC1CCN(S(C)(=O)=O)CC1 (configuration not stated) | 12.14%
Cc1nn(C)c(C)c1NC(=O)CNC(c1ccccc1)C1CCC1 (configuration not stated) | -2.911%

SMILES | Percent Effect
O=C(CO)N1CCCC2(CCN(c3ccsc3)C2=O)C1 (configuration not stated) | -8.553%
Cc1ccc(CCNc2nc(-c3ccncc3)nc3c2CCNCC3)o1 | -0.1721%
Cc1nnc(C[C@@H]2COC[C@H]3CN(C(=O)c4ccco4)C[C@@H]23)o1 | -16.71%
Cc1cccc(COc2ccc(C(C)N)cc2)c1.Cl (configuration not stated) | 108.7%
CN(C)c1ccc(C(=O)N2CCCC(n3cncn3)C2)nn1 (configuration not stated) | 102.9%
Cc1[nH]ccc1C(=O)NCC1CC(=O)N(CCc2ccccc2)C1 (configuration not stated) | 5.345%
O=C(c1cccc(S(=O)(=O)NCCc2ccccn2)c1)N1CCOCC1 | -3.428%
Nc1nc2c(c(NCc3ccncc3)n1)CCCC2 | -16.82%
O=C1CN(Cc2nnc(-c3ccc(Br)o3)o2)CCN1 | -7.381%
Cc1cc(C)n(CC2CCCCN2CC(=O)Nc2ccncc2)n1 (configuration not stated) | 9.261%
COCc1nn(C)c2c1CN(C(=O)c1ccno1)CC2 | 7.505%
Cc1cccc(-n2cnc(Cl)c2C(=O)O)c1 | 93.89%
O=C(NCC1CCOC1)c1csc(Cc2ccccc2)n1 (configuration not stated) | 5.242%
CC(C)CCCNC(=O)Nc1ccc(C(N)=O)c(Cl)c1 | 114.9%
NC(=O)c1ccc(N2CCCCC2)c(NC(=O)c2cncc(Br)c2)c1 | 8.346%
CC(C)N1CCCC2(CCN(C(=O)CCCn3cccn3)C2)C1=O (configuration not stated) | -14.27%
O=C(Cn1cnnn1)N1CCCCC1Cn1cccn1 (configuration not stated) | -6.209%
COCCN1CCN(Cc2ccc(F)c(C)c2)[C@H]2CS(=O)(=O)C[C@H]21 | -0.5112%
O=C(Nc1ccccc1)[C@H]1O[C@H](CCN2CCCCC2)CC[C@@H]1O | -9.518%
COc1cccc(CSCC(=O)NCc2cccnc2)c1 | 3.69%
Cn1cc(N2C(=O)CC[C@@H]3[C@H]2CCN3CCc2ccccc2)cn1.O=C(O)C(F)(F)F.O=C(O)C(F)(F)F | 83.57%
CCOc1ccc(CC(=O)N2CCCC(n3nc(C)nc3C)C2)cc1 (configuration not stated) | 81.54%

SMILES | Percent Effect
CC(C)CNC(=O)[C@H]1CCS(=O)(=O)[C@@H]2CN(Cc3cccnc3)C[C@H]12 | 94.11%
Oc1nnc(-c2cccs2)c2sc(N3CCCC3)nc12 | -2.433%
Cc1cc(C)cc(NC(=O)CN2CCCC(n3cncn3)C2)c1 (configuration not stated) | 8.702%
Cl.O=C(C1CCC1)N1C[C@@H](c2ccsc2)[C@@H]2CN(C3CCCCC3)CC[C@@H]21 | 144.1%
CC(C(=O)NCCOc1ccc2c(c1)OCO2)n1cncn1 (configuration not stated) | 5.572%
CCc1n[nH]c(C2CN(C(=O)c3ccc(Cl)cn3)CCO2)n1 (configuration not stated) | 105.2%
COCC1CN(C(=O)COc2ccccc2)Cc2ncn(C)c21.O=C(O)C(F)(F)F (configuration not stated) | -7.331%
O=S(=O)(NCC1(O)CCOc2ccccc21)c1ccc(Cl)s1 (configuration not stated) | -0.7436%
CC(=O)N(Cc1ncc(C)o1)C1CCN(Cc2noc(C)n2)C1 (configuration not stated) | 3.628%
CCn1nc(C)c(-c2cncn2CCN(C)C2CCCC2)c1C.Cl | 94.51%
O=C(NCC1CCOC1)c1ccc(-c2ccccc2)[nH]c1=O (configuration not stated) | 96.09%
O=C(COC1CCCC1)N1CCC(C(O)c2ccc(F)cc2)CC1 (configuration not stated) | 6.854%
C[S+]([O-])c1nncn1CCc1ccccc1 (configuration not stated) | -4.603%
CCCn1ncc(C(=O)N(Cc2cccnc2)C[C@@H]2CCC(=O)N2)c1C | -6.874%
O=C(O)C(F)(F)F.c1cnc(N2C[C@@H]3COC[C@]3(COCC3CCCC3)C2)nc1 | 99.14%
CC(O)CN1CCN(C(=O)c2ccc(Cn3cccn3)cc2)CC1 (configuration not stated) | 3.707%
CC(=O)N1CC[C@@H]2CN(Cc3cccc(Cl)c3)S(=O)(=O)[C@@H]2CC1 | -7.404%
CC(C)CCN1CCNC(=O)C1CC(=O)N1CCc2sccc2C1 (configuration not stated) | -6.453%
COCCN1CCC(CN(CC2CCCO2)C(=O)C2CCOCC2)CC1 (configuration not stated) | 95.06%
CCn1nc(CC(C)C)cc1C(=O)N1C[C@H](O)[C@@H](N2CCCCC2)C1 | -3.036%
Cc1nc(C2CCCN2C(=O)CCn2cncn2)no1 (configuration not stated) | 102.5%
Cc1ccc(NC2CCN(C(=O)c3c(C)noc3C)CC2)nn1 | 4.919%

SMILES | Percent Effect
CCN(C(=O)c1ccc(-c2ccccc2)nc1C)C1CC(=O)NC1=O (configuration not stated) | 2.82%
N#Cc1ccc(CN2CCCCC2Cn2cncn2)cc1 (configuration not stated) | 10.73%
Cc1nn(CCO)c(C)c1CNCc1cccnc1N(C)C | 113.9%
CN(C)C(=O)N1Cc2nnn(CC3CC3)c2C(COCC2CC2)C1 (configuration not stated) | 117.2%
CCC(=O)N1CCN(C(=O)NCc2c(C)cc(C)cc2C)CC1 | 2.244%
Cc1cc(N(C)CCN(C)C2CCCC2)n2nc(C)cc2n1 | 9.952%
O=C(OCc1ccccc1)C1CCCN1Cc1nc(C2CC2)no1 (configuration not stated) | 13.28%
Cc1ccc(-c2cn[nH]c2C2CCCN(c3ncccn3)C2)cc1 (configuration not stated) | -14.2%
c1ccc2nc(N3CCCCC3)c(NCc3nnc4n3CCC4)nc2c1 | -16.15%
CC1(c2ccccc2)CCC(=O)N(CC2(N3CCOCC3)CCCC2)C1 (configuration not stated) | -0.1352%
CSCCc1c(-c2ccccc2)ncn1CC(C)(C)N1CCOCC1 | 0.5421%
O=C1CCC2(CCCN(C(=O)c3ccoc3)C2)CN1CCc1c[nH]cn1 (configuration not stated) | 2.528%
COCC(=O)N1CCC2(CC1)CCN(Cc1ccccn1)C2=O.O=C(O)C(F)(F)F | -18.96%
O=S(=O)(c1ccc(Cl)cc1)N1CCC(OCc2ccccn2)C1 (configuration not stated) | -17.23%
CC(Cn1cccn1)NC(=O)NCCCN1CCc2ccccc2C1 (configuration not stated) | -5.201%
O=C(c1cnc(Nc2ccccc2)nc1)N1CCCC2(CCNC2)C1 (configuration not stated) | -3.033%
CCNc1ncc(C(=O)NCCc2ccc(C)c(C)c2)cn1 | -6.077%
CCn1cc(CN2CCN(Cc3cccc(OC)c3)C(=O)C2)cc1C#N | -7.886%
COc1ccc(NC(=O)Cn2nc(C)c(C(C)=O)c2C)cc1 | 9.099%
Cn1cc(C2CCCN2CC(=O)N(CCC#N)Cc2ccco2)cn1 (configuration not stated) | 0.296%
CN(Cc1ccco1)C(=O)C1CSCN1C(=O)c1cccs1 (configuration not stated) | 104.7%
CC(C)N1c2sc(-c3ccsc3)nc2CC1C(=O)NC1CC1 (configuration not stated) | 38.95%

SMILES | Percent Effect
CNC(=O)c1cnc(/C=C/c2ccc(O)c(OC)c2)s1 | 0.2416%
Cn1cc(CN2CCCC(CCc3ccccc3C(F)(F)F)C2)cn1 (configuration not stated) | 9.578%
CCC(O)c1nc2c([nH]1)CC(C)(C)CNC2=O (configuration not stated) | 130.2%
COCC(=O)NC[C@H]1CC[C@H](c2nnc(-c3ccncc3)o2)CC1 | 130.9%
CN(C)C(=O)CN1CCC(c2cccc(Cc3ccc(F)cc3)n2)CC1 | 83.25%
Cc1ccc(CN2CCC3(CC2)CC(c2cccnc2)CO3)s1.O=C(O)C(F)(F)F.O=C(O)C(F)(F)F (configuration not stated) | -3.874%
CCN(Cc1nccs1)Cc1cc(Cl)ccc1OC | -0.3926%
C[C@H]1CN(C(=O)c2cccnc2)C[C@@]12CCN(CCN1CCCC1)C2=O | 107.9%
Cc1ccc(CSc2nc(N)cc(NCC(=O)N3CCNCC3)n2)cc1 | 0.4693%
COc1ccc(NC(=O)c2cnc(N(C)C3CCCCC3)nc2N)cc1 | -20.25%
CN(C)CCCN(C)c1nccc(N2CCN[C@H]3CS(=O)(=O)C[C@H]32)n1 | -10.75%
CC(=O)N1CCC(c2nn(C)c3nccnc23)C1 (configuration not stated) | 104.2%
CCC(CC)(CNC(=O)c1cccn1Cc1cccnc1)N(C)C | -9.831%
Cc1cc(-c2nn(C)c(Cl)c2CN2CCN(C)C(C(=O)O)C2)no1 (configuration not stated) | -9.468%
O=C(NC1CCC1)[C@@H]1CCO[C@@H]2CCN(C3CCCC3)C[C@H]21.O=C(O)C(F)(F)F | -6.007%
CCCS(=O)(=O)CCN1CCOC(c2ccsc2)C1 (configuration not stated) | -6.167%
Cc1ccc(C2CCCCCN2CCNS(C)(=O)=O)o1 (configuration not stated) | -18.53%
Cc1cc(C)nc(N2CCC(c3ccnc(N(C)C)n3)CC2)n1 | 86.89%
Cc1ccccc1C(=O)NCc1ccc(N2CCNC(=O)C2)cc1 | 3.423%
